Assay results published in PubChem BioAssay (Tox21).
Several values for one entry are separate records, joined by “and”; a condition that tells them apart may be missing. Equal entries are not always repeated. Inconclusive results are not listed. Where a structure was tested more than once in an assay, its records may differ in their call. Activity calls are given as the source filed them. Unless noted, the call rests on the fitted dose curve; in most records, active means well fitted curve in the direction sought with a large enough effect in the repeat runs; inconclusive means weak or mixed curves; inactive means no such curve, though single readings can be large; an effect the other way counts as inactive or inconclusive.

Experiments:
[1] = qHTS assay to identify aromatase inhibitors - cell viability counter screen (AID 743084);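 further: cells stimulated with testosterone during compound exposure; nearly all actives have a fitted effect of over 55% in size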; further: potency means the concentration at half of the fitted maximal effect
[2] = molecular target: Aryl hydrocarbon receptor (Homo sapiens) (UniProt P35869); experiment: qHTS assay to identify small molecule that activate the aryl hydrocarbon receptor (AhR) signaling pathway (AID 743085); further: nearly all actives have a fitted effect of over 15% in size; further: potency means the concentration at half of the fitted maximal effect;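 on activation: HG2L7.5c1 human HepG2 liver cells with stably integrated DRE-driven firefly reporter; series mostly up to about 70 µM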
In short: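 A multiplexed format paired cell viability (CellTiter-Fluor fluorescence) with AhR-dependent luciferase output (ONE-Glo luminescence) in the same wells of HepG2 DRE-luc cells after 24 h compound exposure at 37C.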

[3] = qHTS assay to identify small molecule that activate the aryl hydrocarbon receptor (AhR) signaling pathway - cell viability counter screen (AID 743086); further: nearly all actives have a fitted effect of over 45% in size; further: potency means the concentration at half of the fitted maximal effect
In short: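 HepG2-AhR-luc (HG2L7.5c1) cells, 4000/well, treated 24 h at 37 C with compound; viability measured as CellTiter-Fluor fluorescence after 30 min in the same wells as the luciferase read.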

[4] = molecular target: Peroxisome proliferator-activated receptor gamma (Homo sapiens) (UniProt P37231); experiment: qHTS assay to identify small molecule agonists of the peroxisome proliferator-activated receptor gamma (PPARg) signaling pathway (AID 743094; active means well fitted activation curve with a large enough effect in the signal ratio in the repeat runs, not every such curve was filed as active; the % refers to the signal ratio)
In short: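 Cell-based bla reporter, HEK293H background, PPARg-driven UAS. Pre-incubation 5 h, 37C, 5% CO2. Compound 17 h, 37C. Substrate 1 h RT; fluorescence.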

[5] = qHTS assay for small molecule agonists of the antioxidant response element (ARE) signaling pathway - cell viability counter screen (AID 743203; calls by dose curve; further: nearly all actives have a fitted effect of over 55% in size; further: potency means the concentration at half of the fitted maximal effect)
In short: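 Measured in the same wells as the beta-lactamase ARE reporter, this read-out is CellTiter-Glo luminescence from HepG2 ARE-bla cells given compounds for 16 hrs.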

[6] = qHTS assay for small molecule activators of the heat shock response signaling pathway - cell viability counter screen (AID 743209); further: nearly all actives have a fitted effect of over 50% in size; further: potency means the concentration at half of the fitted maximal effect
In short: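 Same-well multiplex: after 2.5 h room-temperature incubation with LiveBLAzer B/G substrate and fluorescence reading, CellTiter-Glo reagent was added to HSE-bla HeLa cells that had received compound for 5 h at 37 C; luminescence read after 30 min.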

[7] = qHTS assay to identify small molecule antagonists of the peroxisome proliferator-activated receptor gamma (PPARg) signaling pathway - cell viability counter screen (AID 743194); further: nearly all actives have a fitted effect of over 55% in size; further: potency means the concentration at half of the fitted maximal effect
In short: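 Cytotoxicity counter screen in PPARg-bla HEK293H cells, same wells as reporter assay. Compounds plus 50 nM rosiglitazone (final) for 17 h at 37 C, then viability read by CellTiter-Glo luminescence.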

[8] = qHTS assay for small molecule activators of the heat shock response signaling pathway (AID 743210; active means well fitted activation curve with a large enough effect in the signal ratio in the repeat runs, with a control signal flat, not every such curve was filed as active; the % refers to the signal ratio;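 further: HeLa cells with beta-lactamase reporter driven by heat shock elements; series mostly up to about 63 µM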)
In short: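 Following overnight attachment, HSE-bla HeLa cells received test compounds for 5 h at 37 C; beta-lactamase activity was then detected via FRET substrate fluorescence.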

[9] = qHTS assay for small molecule agonists of the antioxidant response element (ARE) signaling pathway (AID 743202; active means well fitted activation curve with a large enough effect in the signal ratio in the repeat runs, not every such curve was filed as active; the % refers to the signal ratio; further: potency means the concentration at half of the fitted maximal effect)
In short: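 HepG2 ARE-bla cells; 16 h treatment at 37 C; FRET-based beta-lactamase fluorescence read after 2 h substrate incubation at room temperature.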

Measured: Potency

Sequence of Aryl hydrocarbon receptor (Homo sapiens) (P35869 whole entry, looked up): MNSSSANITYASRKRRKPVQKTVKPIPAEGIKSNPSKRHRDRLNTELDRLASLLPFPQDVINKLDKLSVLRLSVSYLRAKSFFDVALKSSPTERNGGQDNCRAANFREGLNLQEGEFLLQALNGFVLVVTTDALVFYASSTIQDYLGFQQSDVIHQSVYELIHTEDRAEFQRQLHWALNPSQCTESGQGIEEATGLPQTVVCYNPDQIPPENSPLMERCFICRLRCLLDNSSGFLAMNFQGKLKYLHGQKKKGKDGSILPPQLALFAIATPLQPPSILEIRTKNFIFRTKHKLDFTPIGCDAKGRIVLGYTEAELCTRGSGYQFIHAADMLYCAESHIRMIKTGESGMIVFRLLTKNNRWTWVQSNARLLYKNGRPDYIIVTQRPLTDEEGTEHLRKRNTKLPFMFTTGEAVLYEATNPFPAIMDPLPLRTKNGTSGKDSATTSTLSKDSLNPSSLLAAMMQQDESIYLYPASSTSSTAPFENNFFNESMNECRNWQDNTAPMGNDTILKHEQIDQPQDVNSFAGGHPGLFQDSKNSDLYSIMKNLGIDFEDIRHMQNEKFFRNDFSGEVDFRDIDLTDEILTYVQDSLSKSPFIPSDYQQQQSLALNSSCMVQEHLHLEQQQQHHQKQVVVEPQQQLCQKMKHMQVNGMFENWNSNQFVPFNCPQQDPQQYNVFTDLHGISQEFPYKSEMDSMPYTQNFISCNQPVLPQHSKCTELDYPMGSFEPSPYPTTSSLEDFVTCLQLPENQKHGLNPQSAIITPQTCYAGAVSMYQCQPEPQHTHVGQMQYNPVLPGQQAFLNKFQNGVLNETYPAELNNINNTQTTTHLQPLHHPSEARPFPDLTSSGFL
Sequence of Peroxisome proliferator-activated receptor gamma (Homo sapiens) (P37231 whole entry, looked up): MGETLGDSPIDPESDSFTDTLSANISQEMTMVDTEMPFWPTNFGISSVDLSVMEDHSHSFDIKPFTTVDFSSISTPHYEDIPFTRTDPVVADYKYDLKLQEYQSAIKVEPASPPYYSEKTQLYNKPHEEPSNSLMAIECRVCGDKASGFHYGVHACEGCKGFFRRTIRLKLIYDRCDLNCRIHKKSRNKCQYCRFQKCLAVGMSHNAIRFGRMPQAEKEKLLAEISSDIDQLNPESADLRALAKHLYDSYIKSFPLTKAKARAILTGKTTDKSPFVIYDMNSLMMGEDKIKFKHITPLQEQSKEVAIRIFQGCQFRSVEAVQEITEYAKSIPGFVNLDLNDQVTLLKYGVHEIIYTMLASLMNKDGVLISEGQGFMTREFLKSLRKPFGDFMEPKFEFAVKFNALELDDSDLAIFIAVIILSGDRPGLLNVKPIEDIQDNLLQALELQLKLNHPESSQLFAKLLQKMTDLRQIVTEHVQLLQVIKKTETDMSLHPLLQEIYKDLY

O=C(O)c1cc(O)c2c(c1)[C@H]([C@H]1c3cc(C(=O)O)cc(O)c3C(=O)c3c(O[C@@H]4O[C@H](CO)[C@@H](O)[C@H](O)[C@H]4O)cccc31)c1cccc(O[C@@H]3O[C@H](CO)[C@@H](O)[C@H](O)[C@H]3O)c1C2=O
inactive: [1] | [2] | [3] | [4]

Cc1cc(-c2ccc(N=Nc3ccc4c(S(=O)(=O)O)cc(S(=O)(=O)O)c(N)c4c3O)c(C)c2)ccc1N=Nc1ccc2c(S(=O)(=O)O)cc(S(=O)(=O)O)c(N)c2c1O
inactive and 29.8 µM (active): [3]
active: [1] 23.7 µM
inactive: [2] | [4]

C=C1[C@H](CO)[C@@H](O)C[C@@H]1n1cnc2c(=O)[nH]c(N)nc21
inactive: [1] | [2] | [3] | [4]

CC(C)=CCC/C(C)=C/CC/C(C)=C/CC/C(C)=C/CC1=C(C)C(=O)c2ccccc2C1=O
active: [2] 10.6 µM
inactive: [1] | [3] | [4]

NC(=O)c1cc[n+](CC2=C(C(=O)O)N3C(=O)[C@@H](NC(=O)C(c4ccccc4)S(=O)(=O)[O-])[C@H]3SC2)cc1 (stereo partly drawn)
inactive: [1] | [2] | [3] | [4]

CNC(=O)OCc1cccc(COC(=O)NC)n1
inactive: [1] | [2] | [3] | [4]

O=C1c2ccccc2CN2C(=O)c3ccccc3CN12
inactive: [1] | [2] | [3] | [4]

NC(N)=NCC1COC2(CCCCC2)O1 (stereo not drawn)
inactive: [1] | [2] | [3] | [4]

O=C(O)c1ccc(NC2OC[C@@H](O)[C@H](O)[C@H]2O)cc1 (stereo partly drawn)
inactive: [1] | [2] | [3] | [4]

CC(=O)N[C@@H](C=O)[C@H](O)[C@H](O)[C@@H](O)CO
inactive: [1] | [2] | [3] | [4]

O=C(CCCN1CCN2CCCC2C1)c1ccc(F)cc1 (stereo not drawn)
inactive: [1] | [2] | [3] | [4]

CC/C(=C(/CC)c1ccc(OP(=O)(O)O)cc1)c1ccc(OP(=O)(O)O)cc1
inactive: [1] | [2] | [3] | [4]

COc1ccc(/C=N/NC(=O)c2ccncc2)c(C(=O)O)c1OC
active: [2] 11.9 µM
inactive: [1] | [3] | [4]

O=C1CCC(c2ccccc2)(C2CCN(Cc3ccccc3)CC2)C(=O)N1 (stereo not drawn)
inactive: [1] | [2] | [3] | [4]

COC1[C@@H](O[C@@H]2O[C@H](C)[C@@H](O[C@H]3C[C@@](C)(O)[C@H](OC(=O)CC(C)C)[C@H](C)O3)[C@H](N(C)C)[C@H]2O)[C@@H](CC=O)C[C@@H](C)[C@@H](O)/C=C/C=C/C[C@@H](C)OC(=O)C[C@H]1OC(C)=O (stereo partly drawn)
inactive: [1] | [2] | [3] | [4]

CCCCCCCCCCCCCCCCCCNC(=O)OC1CCN(C(=O)OC[C@H](COC(=O)N(Cc2cccc[n+]2CC)C(=O)c2ccccc2OC)OC)CC1
active: [1] 29.8 µM | [5] 26.6 µM | [6] 23.7 µM
inactive: [2]

COc1cc([C@@H]2c3cc4c(cc3[C@@H](O[C@@H]3O[C@@H]5CO[C@@H](C)O[C@H]5[C@H](O)[C@H]3O)[C@H]3COC(=O)[C@H]23)OCO4)cc(OC)c1O
inactive: [1] | [2] | [3] | [7]

CCC[C@@H]1C[C@@H](C(=O)N[C@@H]([C@H]2O[C@H](SC)[C@H](OP(=O)(O)O)[C@@H](O)[C@H]2O)[C@H](C)Cl)N(C)C1
inactive: [1] | [2] | [3] | [4]

CN(C)CCOc1ccc(/C(=C(/CCCl)c2ccccc2)c2ccccc2)cc1
inactive and 40.5 µM (active): [3]
active: [1] 45.5 µM | [7] 25.8 µM | [5] 16.1 µM | [6] 28.9 µM
inactive: [2] | [4]

SC1CCCCC1
not listed: [9]
inactive: all other assays above

C=C1C(CCl)(CCl)C2(Cl)C(Cl)C(Cl)C1(Cl)C2(Cl)Cl (stereo not drawn)
inactive: [2] | [3]
active: [1] 53.8 µM | [7] 54.3 µM | [5] 60.4 µM | [6] 54.3 µM

CCCOC(=O)c1ccc(O)cc1
inactive and 23 µM (active): [2]
active: [9] 17.2 µM
not listed: [7]
inactive: all other assays above

CCSCC
not listed: [3] | [8]
inactive: all other assays above
